High-throughput results from PubChem.
Rows were chosen to be rich in hits. Some 6.8% of all compounds tested hit in one or more screens of this group.
PTAP TSG101 blk = blocks PTAP/TSG101 interaction to inhibit HIV-1 budding. Q99816. Fluorescence polarization, FITC-PTAP peptide / Tsg101 binding. Potency, µM (top dose mostly 115 µM), hits mostly inhibitors. 340,000 tested, under 10 active. AID 493005; active = well fitted inhibition curve with a large enough effect in the main read-out, with a control signal flat, not every such curve was filed as active; inconclusive = small, poorly fitted or top-dose-only effect, or effect the other way, or a change in a side signal; inactive = no such curve, though single readings can be large or run the other way
Target sequence (Q99816 whole entry, looked up): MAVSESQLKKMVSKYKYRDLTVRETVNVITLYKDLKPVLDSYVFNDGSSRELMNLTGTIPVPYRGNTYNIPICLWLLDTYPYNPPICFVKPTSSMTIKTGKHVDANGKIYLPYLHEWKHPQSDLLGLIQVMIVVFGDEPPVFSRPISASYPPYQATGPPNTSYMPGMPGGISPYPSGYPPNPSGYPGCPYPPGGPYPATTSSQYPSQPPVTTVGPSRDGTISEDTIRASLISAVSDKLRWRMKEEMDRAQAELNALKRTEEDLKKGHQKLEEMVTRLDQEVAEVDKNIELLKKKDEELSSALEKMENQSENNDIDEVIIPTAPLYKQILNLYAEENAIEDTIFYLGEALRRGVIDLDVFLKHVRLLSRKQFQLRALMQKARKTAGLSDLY
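Steps: Tsg101 binding domain dispensed (10 uM final), compounds pinned in DMSO, FITC-labeled PTAP-motif peptide added (50 nM final); after 20 min binding at room temperature, polarization measured.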
KB-V1 cytotox = kills drug-selected multidrug resistant KB-V1 cells. KB-V1 MDR cells viability, CellTiter-Glo, 72 h. Potency, µM (top dose mostly 46.1 µM), hits mostly cytotoxic. 3.4% of 400,000 active; also: nearly all actives have a fitted effect of over 60% in size
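Cytotoxicity via CellTiter-Glo luminescence after 72 h compound exposure at 37 degrees C. Cells: drug-selected KB-V1 line, DMEM phenol-red free plus 10% FBS. Compounds tested at multiple concentrations; normalized data fitted to concentration-effect curves.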
KB-3-1 tox = KB-3-1 parental cell cytotoxicity; KB-3-1 viability, CellTiter-Glo ATP luminescence, 72 h; Potency, µM (highest dose often 46.1 µM), hits mostly cytotoxic; 1.4% of 400,000 active; AID 1347075; also: nearly all actives have a fitted effect of over 60% in size
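Cytotoxicity measured as CellTiter-Glo luminescence after 72 h at 37 C. Compound titrations were pinned onto drug-naive KB-3-1 parental adenocarcinoma cells grown in DMEM with 10% FBS, and normalized data fitted to concentration-response curves.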
SW480 rereplic = DNA re-replication induction in SW480 cells. SW480 DNA re-replication, Hoechst DNA content imaging, 48 h. Potency, µM (titrated, usually from 46.1 µM), usual class: activators. 1.8% of 340,000 active. AID 624297; also: nearly all actives have a fitted effect of over 55% in size
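Treated cells incubate 48 hr (37 C, 5% CO2), are stained 40 min with Hoechst, and nuclear fluorescence is enumerated; a rise in nuclei with high DNA signal marks re-replication.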
MCF10A rereplic = inducers of DNA re-replication in MCF 10A breast cells; 2.9% of 350,000 active; Potency, µM (series often up to 46.1 µM), most hits filed as activators; MCF 10A DNA re-replication, Hoechst nuclear intensity, 48 h; also: nearly all actives have a fitted effect of over 50% in size
PINK1 expr mod = PINK1 expression modulation; PINK1 immunofluorescence, high-content cytometry, 24 h; Potency, µM (highest dose often 76.6 µM), actives largely listed as activators; 0.2% of 410,000 active; AID 624263; active = well fitted activation curve with a large enough effect; inconclusive = small, poorly fitted or top-dose-only effect; cell line not stated here; also: nearly all actives have a fitted effect of over 65% in size
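PINK1 protein level read as immunofluorescence by microplate cytometer in a fixed, stained stable cell line after 24 h exposure to five compound concentrations, with CCCP as control.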
Large screens that a line does not name were inactive; ! = not confirmed by another sample. Unless noted, calls follow the shape of the dose curve; as a rule, active = well fitted curve in the direction sought with a large enough effect; inconclusive = small, poorly fitted or top-dose-only effect, or another doubt; inactive = no such curve, though single readings can be large; an effect the other way counts as inactive or inconclusive.

[N-]=[N+]=CC(=O)OCC(N)C(=O)O (stereo not drawn)	none (no result: PTAP TSG101 blk, KB-V1 cytotox, KB-3-1 tox, PINK1 expr mod)
O=c1c2ccccc2c(C=Nc2ccc(O)cc2)c(O)n1Cc1ccccc1	KB-V1 cytotox inconclusive, SW480 rereplic 21µM, MCF10A rereplic inconclusive
Cn1c(CCCC(=O)O)nc2cc(N(CCCl)CCCl)ccc21	MCF10A rereplic inconclusive (no result: PTAP TSG101 blk, KB-V1 cytotox, KB-3-1 tox, PINK1 expr mod)
COc1ccccc1OP(=O)(Nc1cccnc1)Oc1ccccc1OC	KB-V1 cytotox 9.2µM, KB-3-1 tox inconclusive, MCF10A rereplic inconclusive
CCOc1ccc(N=Cc2c(O)n(Cc3ccccc3)c(=S)[nH]c2=O)cc1	none
C=C(C)CSc1nnc([C@@H](N)Cc2c[nH]c3ccccc23)o1	none
CN(CC(=O)Nc1ccc(N2CCOCC2)cc1)CC(=O)Nc1cccc(C#N)c1	SW480 rereplic inconclusive
Cc1ccccc1C1=NCC(=O)N(CC(=O)NCc2ccco2)c2sc3c(c21)CCCC3	KB-V1 cytotox 18µM, MCF10A rereplic inconclusive (no result: PINK1 expr mod)
COc1cccc(NP(=O)(Oc2ccc(Cl)cc2)Oc2ccc(Cl)cc2)c1	KB-V1 cytotox 13µM, KB-3-1 tox inconclusive, SW480 rereplic inconclusive, MCF10A rereplic inconclusive, PINK1 expr mod inconclusive
CCN1CCN(Cc2cccnc2)CC1	none
COC(=O)C12OCC34C(CC5C(C)=C(O)C(=O)CC5(C)C3C(O)C1O)OC(=O)C(OC(=O)/C=C(\C)C(C)C)C24 (stereo not drawn)	KB-V1 cytotox 3.3µM, KB-3-1 tox 0.18µM, SW480 rereplic inconclusive
CC(C)OCCCNC(=O)c1c(N)n(CC2CCCO2)c2nc3ccccc3nc12 (stereo not drawn)	none
NCC(N)C(=O)c1ccccc1 (stereo not drawn)	none (no result: PTAP TSG101 blk, KB-V1 cytotox, KB-3-1 tox, SW480 rereplic, MCF10A rereplic)
COc1ccc(Cn2c(O)c(/C=N/NC(=O)c3ccccc3O)c(=O)[nH]c2=O)cc1	KB-3-1 tox inconclusive, MCF10A rereplic 4.6µM
CC(=O)C1C(N2CC2)CC2C3CC=C4CC(O)CCC4(C)C3CCC21C (stereo not drawn)	KB-V1 cytotox inconclusive, KB-3-1 tox inconclusive, SW480 rereplic 23µM, MCF10A rereplic 4.6µM
NP(=O)(OCCCCc1ccccc1)Oc1ccccc1Cl (stereo not drawn)	KB-V1 cytotox inconclusive
COCCCn1c(N)c(C(=O)NCCC(C)C)c2nc3ccccc3nc21	KB-V1 cytotox 23µM, KB-3-1 tox inconclusive, SW480 rereplic inconclusive, MCF10A rereplic inconclusive
C[C@@H]1C[C@@H]([C@H](O)CC2CC(=O)NC(=O)C2)C(=O)[C@@H](C)C1	KB-V1 cytotox 2.3µM, KB-3-1 tox 9.2µM, MCF10A rereplic inconclusive
CCN(CC)c1ccc(N=Cc2c(O)n(Cc3ccccc3)c(=O)[nH]c2=O)cc1	PTAP TSG101 blk inconclusive, KB-V1 cytotox inconclusive, SW480 rereplic 0.52µM!, MCF10A rereplic inconclusive
COc1cc(/C=N/Nc2ccc(S(N)(=O)=O)cc2)cc(OC)c1OC	MCF10A rereplic inconclusive
COc1ccc(Cn2c(N)c(C(=O)NCc3ccco3)c3nc4ccccc4nc32)cc1	KB-3-1 tox inconclusive, SW480 rereplic 2.3µM, MCF10A rereplic 10µM
C1=C(c2c[nH]c3ccccc23)CCN(Cc2ccccc2)C1	KB-3-1 tox inconclusive, SW480 rereplic 13µM, MCF10A rereplic 16µM
CCN(CC)c1ccc(N=Cc2c(O)n(-c3ccccc3)c(=O)[nH]c2=O)cc1	KB-V1 cytotox inconclusive
O=C(N/N=C/c1c(O)n(Cc2ccccc2)c(=O)[nH]c1=O)c1ccccc1O	MCF10A rereplic inconclusive, PINK1 expr mod inconclusive
CN1CCN(c2ccc([N+](=O)[O-])c(NCc3ccco3)c2)CC1	KB-V1 cytotox 12µM, MCF10A rereplic inconclusive
COc1cc(NS(=O)(=O)c2ccc3c(c2)oc(=O)n3C)cc(OC)c1OC	KB-V1 cytotox inconclusive, KB-3-1 tox 7.3µM, SW480 rereplic 21µM, MCF10A rereplic inconclusive
CCOC(=O)C/C(C)=N/NC(=O)COc1ccccc1C	MCF10A rereplic inconclusive
ClCCN(CCCl)c1ccc(C2=NCCc3ccccc32)cc1	KB-V1 cytotox inconclusive, MCF10A rereplic inconclusive, PINK1 expr mod inconclusive
CCCCn1c(O)c(C(CC)=NCc2cc(OC)cc(OC)c2)c(=O)[nH]c1=O	KB-V1 cytotox 3.7µM
